Molecules are shown by their SMILES. Screen size: about 2,500 compounds; about 1,100 (44%) were called active. So high a share suggests a set chosen from earlier hits. Some of the results follow. Values without a mark were called inactive.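 Rule for the calls: active = inhibition above 50% at 4 µM in the single-point screen; inactive = inhibition of 50% or less.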

The text below walks through data of PubChem BioAssay AID1852 (Sanford-Burnham Center for Chemical Genomics, 2009).

The nature of the experiment: blockers of TNF-a NF-kB luciferase induction – cell-based, HEK293T NF-kB-Luc, luminescence, selectivity assay for NOD1/NOD2 signaling inhibitor project, primary screen (AID 1852). As to conditions: TNF-a induced, 14 h, at 4 µM, active compounds read high.
As a reminder, the inhibition is the drop in the measured response relative to a control, in per cent. Take `CN(C1=C(NC(=O)c2ccc(Cl)cc2)C(=O)c2ccccc2C1=O)c1ccccc1`: the inhibition was 21.3%.

In the case of `CCOc1ccc(NC(=O)Nc2nc(SCC)ns2)cc1`, the inhibition is 12.2%.

On to `Oc1ccc(/C=N/Nc2nc(-c3ccccc3F)nc3ccccc23)c(O)c1`, for which the inhibition is 68.2% (active).

On to `COc1ccc(-c2nc(NC(C)=O)sc2-c2ccccc2)cc1`, for which the inhibition was 58.1% (active).

For the compound `Cc1cccc(CS(=O)(=O)c2ncc(Cl)c(C(=O)Nc3nnc(C(C)C)s3)n2)c1`, the inhibition is 84.2% (active).

As for `O=[N+]([O-])c1cc(Cl)cc(/C=N\Nc2ccccn2)c1O`, the inhibition is 48.8%.

Consider `O=C(N/N=C1/C(=O)c2cccc3cccc1c23)c1ccc(Cl)cc1`, for which the inhibition is 81% (active).

Turning to `C=CCSc1nsc(NC(=O)Nc2ccc(F)cc2)n1`, the inhibition is 43.4%.

Turning to `Cc1ccc(C(=O)Nc2ccccc2N2CCCCC2)cc1[N+](=O)[O-]`, the inhibition was -17.9%.

Consider `Cc1ccc(S(=O)(=O)Nc2cccc3cccnc23)cc1`, for which the inhibition is 105% (active).

Consider `COc1cc(/C=C2/C(=O)NN(c3cccc(Cl)c3)C2=O)cc(OC)c1O`, for which the inhibition was 99.4% (active).

In the case of `CCCc1cc(NC(=O)CCl)n(-c2ccccc2)n1`, the inhibition is 40.2%.

With `CCCN(CCC)S(=O)(=O)c1ccc(C(=O)Nc2nnc(-c3cc(OC)cc(OC)c3)o2)cc1`, the inhibition is 68.9% (active).

For the compound `COC(=O)c1ccc2c(c1)C(C)(C)C(/C=C/c1ccc(O)cc1)=[N+]2C`, the inhibition was 60.8% (active).

For the compound `CCN1/C(=C/C=C/C=C/C=C/c2sc3ccccc3[n+]2CC)Sc2ccccc21`, the inhibition was 62.2% (active).

For `O=C1C=C(N2CCOCC2)c2ccccc2C1=O`, the inhibition was 23.7%.

On to `COc1ccc(/C=N/NC(=O)c2ccc(Br)o2)cc1Cn1cc([N+](=O)[O-])cn1`, for which the inhibition is -16%.

Consider `COc1ccc(CC2(CO)CCN(CC3=Cc4cc(Cl)ccc4OC3)CC2)cc1`, for which the inhibition is 44%.

In the case of `Cc1c(C)n(Cc2ccccc2)c2ncnc(Cl)c12`, the inhibition is 42.6%.

In the case of `CC(=O)c1ccc(NC(=O)C2CCCN(c3ncnc4c3nc3n4CCCCC3)C2)cc1` (stereo not drawn), the inhibition was 22.3%.

As to `O=C(CCC(=O)Nc1ccc(Br)cc1)N/N=C/c1ccccc1O`, the inhibition was 49.3%.

For the compound `Nc1ncc(Br)cc1S(=O)(=O)Nc1cc(C(F)(F)F)cc(C(F)(F)F)c1`, the inhibition was 78% (active).

On to `COc1ccc(C(=O)N2CCCC(N3CCN(c4ccccc4OC)CC3)C2)c(OC)n1` (stereo not drawn), for which the inhibition is 25%.

`N=c1c2c(n(Cc3ccc(Cl)cc3)c3c1CCC3)CCC2`: the inhibition is 12.4%.

For `O=C(NC(NC(=S)Nc1ccccc1)C(Cl)(Cl)Cl)c1cccc(Cl)c1` (stereo not drawn), the inhibition was 23.1%.

Consider `C=CCN1C(=O)/C(=C/c2ccc(OC(C)=O)c(OCC)c2[N+](=O)[O-])SC1=S`, for which the inhibition was 56.7% (active).

As for `O=C(CCCN1C(=O)/C(=C/c2ccccc2Cl)SC1=S)NNC(=O)c1ccncc1`, the inhibition was 87% (active).

`COc1cc(OC)c(OC)cc1/C=C/C(=O)c1ccc(NS(=O)(=O)c2ccc(C)cc2)cc1`: the inhibition was 70.3% (active).

Take `Nc1ncnc(NCc2ccc(F)cc2)c1[N+](=O)[O-]`: the inhibition was 60.6% (active).

`Cc1ccc(O)c(C(=O)c2cnc3c(c2)COc2ccc(C)cc2-3)c1`: the inhibition was 22%.

In the case of `CCn1nc(C)c(CNC(=O)c2ccc(OC3CCN(Cc4ccccn4)CC3)cc2)c1C`, the inhibition was 50.2% (active).

Consider `COCCn1c(SCC(=O)N2CCc3ccccc3C2)nc2cc(Cl)ccc2c1=O`, for which the inhibition was 13.3%.

`CCCCCCc1cc2cc(-c3nnc(-c4cc(OC)c(OC)c(OC)c4)o3)c(=O)oc2cc1O`: the inhibition was 69.4% (active).

With `CC1=C(CO)C(=O)OC([C@@H](C)C2CC[C@H]3C4C[C@H]5O[C@]56[C@@H](O)C=CC(=O)[C@]6(C)C4CC[C@]23C)C1` (stereo partly drawn), the inhibition was 89.9% (active).

With `CN1CCN(c2ccc(C(CC(N)=O)NC(=O)c3ccccc3)cc2[N+](=O)[O-])CC1` (stereo not drawn), the inhibition was 10.7%.

Consider `COc1ccc(C(=O)NC(=S)N(C)C2CCCCC2)cc1Br`, for which the inhibition is -14.8%.

Regarding `Cc1ccc(Sc2ccc(/C=C3/C(=O)NN(c4ccccc4)C3=O)o2)cc1`, the inhibition was -8.6%.

For the compound `COc1cc(S(=O)(=O)n2cnc(C)c2)ccc1Br`, the inhibition was -6%.

With `Cc1ccc(-n2nc3c(=O)n(C(C)C(=O)NCCc4cccs4)nc(C)c3c2C)cc1` (stereo not drawn), the inhibition was 60.4% (active).

As to `CC(=O)Nc1nnc(S(=O)(=O)N2CCN(c3ccc(Cl)cc3[N+](=O)[O-])CC2)s1`, the inhibition was -2.9%.

As for `Cc1ccc(OCC(=O)c2cc(C)n(Cc3cccs3)c2C)c([N+](=O)[O-])n1`, the inhibition was 68.2% (active).

Take `O=C(Nc1ccc(Cc2ccncc2)cc1)c1ccc(S(=O)(=O)N2CCCC2)cc1`: the inhibition was 50.3% (active).

Consider `CC1=CC(=O)C=C(C)C1=NOS(=O)(=O)c1ccccc1`, for which the inhibition is 48.1%.

For `CC(C)c1ccc(-n2c(-c3ccccc3)c[n+]3c2CCc2ccccc2-3)cc1`, the inhibition was 86% (active).

For `COCC(C)n1c(C)cc(C(=O)COc2ccc(C)nc2[N+](=O)[O-])c1C` (stereo not drawn), the inhibition is 41%.

With `O=C(CCl)N=c1sccn1Cc1ccccc1Cl`, the inhibition is 48.8%.

Consider `CCn1c(SCc2nc3scc(-c4ccccc4)c3c(=O)[nH]2)nnc1-c1cccs1`, for which the inhibition is 1.6%.

Turning to `Cc1ccc(C(=O)NC(=C(Cl)Cl)S(=O)(=O)c2ccc(Cl)cc2)cc1`, the inhibition is 63.9% (active).

Consider `CC(=O)Nc1ccc(C(=O)Nc2nc(-c3cc(C)n(Cc4ccccc4)c3C)cs2)cc1`, for which the inhibition is 20.1%.

On to `CCOC(=O)c1ccc(NC(=O)c2sc3nc(N4CCOCC4)c4c(c3c2N)CCCC4)cc1`, for which the inhibition was -98.3%.

For `CCOc1ccccc1N1CCN(C(=O)c2cc(-c3cc(OC)ccc3OC)nc3ccccc23)CC1`, the inhibition was 1.3%.

As to `CCCCc1nc(N2CCN(C(=O)c3ccco3)CC2)c(C#N)c2c1CCCC2`, the inhibition is 29.5%.

In the case of `CC1=CC(C)(C)Nc2ccc(OC(=O)CN3C(=O)C4CCCCC4C3=O)cc21` (stereo not drawn), the inhibition was 42.7%.

Turning to `O=C(Nc1ccc(F)cc1)c1nc(S(=O)(=O)Cc2ccccc2)ncc1Cl`, the inhibition was 60.6% (active).

For the compound `O=C1OCCC1Sc1nnc(-c2ccc(Cl)cc2Cl)o1` (stereo not drawn), the inhibition was 35.1%.

Turning to `Cc1ccc(C)c(N=Nc2ccc(O)c3ncccc23)c1`, the inhibition is 42.5%.

On to `Cc1cc(OCc2ccc(C(=O)Nc3ccc(C(=O)O)cc3)o2)ccc1Cl`, for which the inhibition is -32.8%.

Consider `COc1ccc(S(=O)(=O)Nc2cc(SCC(=O)O)c(O)c3ccccc23)cc1`, for which the inhibition is 98.3% (active).

As for `CS(=O)(=O)C1=NN2C(=N)/C(=C\c3ccc(OCCOc4ccccc4)cc3)C(=O)N=C2S1`, the inhibition was -28.3%.

In the case of `Cc1c(C)c2ccc(OCC(=O)Nc3ccccn3)c(C)c2oc1=O`, the inhibition was 76.2% (active).

Regarding `O=C(OCn1ncc(Br)c(Br)c1=O)c1ccc(F)cc1`, the inhibition is 86.5% (active).

Take `O=C(CSc1nc2ccccc2c(=O)n1Cc1ccccc1)Nc1ccc(Br)cc1C(=O)O`: the inhibition was 53.2% (active).

Consider `CCOC(=O)/C=C/C(=O)Nc1ccc(S(=O)(=O)Nc2c(C)cc(C)cc2C)cc1`, for which the inhibition was 25.7%.

As for `C/C(=N\NC(=O)c1ccccc1F)c1ccccn1`, the inhibition is 49.5%.

As to `Cc1ccnc(NC(=O)CSc2cc(=O)n(C)c3ccccc23)c1`, the inhibition is 86.3% (active).

With `CNC(=O)c1nnsc1S(=O)(=O)c1ccc(Cl)cc1`, the inhibition was 91.4% (active).

As to `C/C(=N\NC(=O)c1ccc(Br)cc1)C1C(=O)c2ccccc2C1=O`, the inhibition was -12.6%.

Consider `Cc1ccc(N=c2c([N+](=O)[O-])nn(-c3ccc4c(c3)OCCO4)n2O)cc1F`, for which the inhibition is 0.1%.

Consider `COc1cccc(C(=O)Oc2c(Br)cc(Br)cc2/C=N/NC(=O)c2cc(C)[nH]n2)c1`, for which the inhibition is 71.1% (active).

As to `CC(=O)/C=C/n1c(=S)oc2ccccc21`, the inhibition was 94.2% (active).

As to `C=CCC1(CC=C)CCCN1C(=O)c1cc(COc2cncc(Cl)c2)on1`, the inhibition was 19.5%.

Consider `Oc1ccc(/C=N/Nc2nccnc2Cl)c(O)c1`, for which the inhibition is 39.8%.

For `Oc1ccc(Cl)cc1/C=C/c1ccc2cccc(O)c2n1`, the inhibition was 8.6%.

Turning to `CCN1/C(=C\c2ccc3ccccc3[n+]2CC)Sc2cc(C)ccc21`, the inhibition is 55.6% (active).

On to `O=C(Nc1nnc(-c2cccs2)o1)c1cccc(Oc2ccccc2)c1`, for which the inhibition is 103% (active).

Take `C(=N\Nc1nc(-c2ccccn2)nc2ccccc12)/c1ccccc1`: the inhibition was 78.9% (active).

With `Cc1ccccc1-c1nc(CS(=O)(=O)CC(=O)NCCc2ccccc2)c(C)o1`, the inhibition is 10%.

For the compound `Cc1nn(-c2cccc(Cl)c2)c2nc(C(F)(F)F)[nH]c(=O)c12`, the inhibition is 58.8% (active).

As to `Cc1ccc(S(=O)(=O)c2cc3ccccc3oc2=O)cc1`, the inhibition was 29.7%.

Regarding `COc1ccc(-c2c[n+]3c(n2-c2ccc(C)cc2)CCCCC3)cc1`, the inhibition was 50.3% (active).

Turning to `Cn1ncc([N+](=O)[O-])c1C(=O)Nc1cccc(Cl)c1`, the inhibition is 92.6% (active).

Take `Cc1csc(NC(=S)Nc2cccc(Cl)c2)n1`: the inhibition was 100% (active).

Turning to `COc1ccc(NC(=O)Cn2nnc(-c3ccccc3NS(=O)(=O)c3ccc(OC)cc3)n2)cc1`, the inhibition was 70.7% (active).

Turning to `Cc1ccc(CN2CCN(C(=O)c3cccc4ccccc34)CC2)cc1`, the inhibition is 12.3%.

Regarding `O=C(NCc1ccco1)c1nc2c(nnn2Cc2ccccc2Cl)c(=O)[nH]1`, the inhibition was 78.4% (active).

Regarding `Cc1ccc(-c2csc3ncnc(Sc4nnc(CN5CCCCCC5=O)o4)c23)cc1`, the inhibition is 93.2% (active).

`O=C(N/N=C/c1ccc([N+](=O)[O-])s1)c1cccc(Br)c1`: the inhibition is 66.8% (active).

For the compound `COc1ccc(Br)cc1/C=C/C(=O)c1ccc(NC(C)=O)cc1`, the inhibition was 94.8% (active).

For `O=C(Nc1nc(-c2ccccn2)cs1)c1ccc(Cl)s1`, the inhibition was 19.4%.

With `CCOc1ccc(-c2csc(/C(C#N)=C\c3ccc(O)c([N+](=O)[O-])c3)n2)cc1`, the inhibition is 0.4%.

With `O=C(NNC1=C(C(=O)C(F)(F)F)CCC1)c1ccccc1O`, the inhibition is 15%.

As for `N#CC(C#N)=C(Nc1ccc(F)cc1)SCc1cccc(F)c1`, the inhibition was 81.7% (active).

As to `COc1cccc(NC(=O)Nc2nc(-c3ccc(OC)c(OC)c3)cs2)c1`, the inhibition is 100% (active).
